Measurements reported in PubChem BioAssay AID1159580 (chemical genetic matrix, 2015).
Values joined by “and” are separate entries in the source; they are usually repeats but may differ in a detail not shown here. Equal values may be shown once. The campaign covered roughly 5,500 compounds. About 2,000 (36%) were called active. Roughly 18% stayed inconclusive and do not appear here. Cut-off read from the data, not from the text of the source: active = normalized growth mostly below about 0.91 (no sharp cut-off); inconclusive = no clear call, values can overlap the other calls; inactive = mostly above about 0.92. The list shows a part of the results.

Test: chemical genetic growth profiling, strain panel (AID 1159580);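 note: tested at 20 µM; growth read once vehicle control cultures reached saturation at 30 °C; 1 = growth at the plate median or of vehicle wells; lower values mean less growth of the strain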
Settings: S. cerevisiae deletion strains, growth OD

Measured: normalized growth

OCc1ccccc1O
inactive: locus YAL021C, strain ccr4, stronger effect = lower value 1.02 | locus YAL026C, strain drs2, stronger effect = lower value 1.02 | locus YAL030W, strain snc1, stronger effect = lower value 1 | locus YBL061C, strain skt5, stronger effect = lower value 1.03 | locus YBR009C, strain hhf1, stronger effect = lower value 1.02 | locus YBR021W, strain FUR4, stronger effect = lower value 1.02 | locus YBR023C, strain chs3, stronger effect = lower value 1.02 | locus YBR171W, strain sec66, stronger effect = lower value 1.01 | locus YBR229C, strain ROT2, stronger effect = lower value 1.02 | locus YBR231C, strain swc5, stronger effect = lower value 1.03 | locus YBR279W, strain paf1, stronger effect = lower value 1.03 | locus YCL011C, strain gbp2, stronger effect = lower value 1.03 | locus YCL016C, strain dcc1, stronger effect = lower value 1.02 | locus YCL029C, strain bik1, stronger effect = lower value 0.995 | locus YCL069W, strain vba3, stronger effect = lower value 1 | locus YCR088W, strain abp1, stronger effect = lower value 1.04 | locus YDL005C, strain med2, stronger effect = lower value 1.02 | locus YDL035C, strain GPR1, stronger effect = lower value 1.02 | locus YDL040C, strain nat1, stronger effect = lower value 1.01 | locus YDL074C, strain BRE1, stronger effect = lower value 1.04 | locus YDL101C, strain DUN1, stronger effect = lower value 1.02 | locus YDL134C, strain PPH21, stronger effect = lower value 1.02 | locus YDL185W, strain tfp1, stronger effect = lower value 0.992 | locus YDL192W, strain arf1, stronger effect = lower value 0.991 | locus YDR001C, strain nth1, stronger effect = lower value 1.02 | locus YDR069C, strain doa4, stronger effect = lower value 1.03 | locus YDR101C, strain arx1, stronger effect = lower value 0.987 | locus YDR137W, strain rgp1, stronger effect = lower value 1.02 | locus YDR150W, strain NUM1, stronger effect = lower value 1.02 | locus YDR159W, strain sac3, stronger effect = lower value 1.05 | locus YDR162C, strain NBP2, stronger effect = lower value 1 | locus YDR195W, strain ref2 1.02 | locus YDR297W, strain sur2, stronger effect = lower value 1.02 | locus YDR318W, strain mcm21, stronger effect = lower value 0.992 | locus YDR334W, strain swr1, stronger effect = lower value 1.03 | locus YDR335W, strain msn5, stronger effect = lower value 1.03 | locus YDR388W, stronger effect = lower value 0.991 | locus YDR392W, strain spt3, stronger effect = lower value 1.03 | locus YDR502C, strain sam2, stronger effect = lower value 0.988 | locus YEL003W, strain gim4, stronger effect = lower value 1.02 | locus YEL037C, strain rad23, stronger effect = lower value 1 | locus YEL061C, strain CIN8 (second series), stronger effect = lower value 1.01 | locus YEL061C, strain CIN8, stronger effect = lower value 1.01 | locus YER015W, strain faa2, stronger effect = lower value 0.998 | locus YER016W, strain bim1, stronger effect = lower value 1.03 | locus YER110C, stronger effect = lower value 0.995 | locus YER111C, strain swi4, stronger effect = lower value 0.997 | locus YER155C, strain BEM2 (second series), stronger effect = lower value 1.05 | locus YER155C, strain BEM2, stronger effect = lower value 1.02 | locus YER167W, strain BCK2, stronger effect = lower value 1.01 | locus YFR010W, strain ubp6, stronger effect = lower value 1.02 | locus YGL078C, strain dbp3, stronger effect = lower value 0.978 | locus YGL086W, strain mad1, stronger effect = lower value 1.01 | locus YGL167C, strain pmr1, stronger effect = lower value 1.02 | locus YGL173C, strain kem1, stronger effect = lower value 1.02 | locus YGL227W, strain vid30, stronger effect = lower value 1.03 | locus YGL240W, strain doc1, stronger effect = lower value 1.05 | locus YGL248W, strain PDE1, stronger effect = lower value 1.02 | locus YGL253W, strain hxk2, stronger effect = lower value 1.02 | locus YGR135W, strain pre9, stronger effect = lower value 0.982 | locus YGR252W, strain gcn5, stronger effect = lower value 0.994 | locus YHR013C, strain ard1, stronger effect = lower value 1.06 | locus YHR027C, strain rpn1, stronger effect = lower value 1.02 | locus YHR030C, strain SLT2, stronger effect = lower value 1.01 and 1.09 | locus YHR079C, strain IRE1 (second series), stronger effect = lower value 0.977 | locus YHR079C, strain IRE1, stronger effect = lower value 1.09 | locus YHR094C, strain hxt1, stronger effect = lower value 0.982 | locus YHR129C, strain ARP1, stronger effect = lower value 1.02 | locus YHR142W, strain chs7, stronger effect = lower value 1.03 | locus YHR200W, strain rpn10, stronger effect = lower value 0.995 | locus YIL066C, strain RNR3, stronger effect = lower value 1.02 | locus YIL073C, strain SPO22, stronger effect = lower value 0.949 | locus YIL125W, strain kgd1, stronger effect = lower value 0.993 | locus YIR030C, strain dcg1, stronger effect = lower value 0.989 | locus YJL092W, strain hpr5, stronger effect = lower value 1.02 | locus YJL095W, strain BCK1 (second series), stronger effect = lower value 1.02 | locus YJL095W, strain BCK1, stronger effect = lower value 1.02 and 1.04 | locus YJL115W, strain asf1, stronger effect = lower value 1.03 | locus YJL129C, strain trk1, stronger effect = lower value 1.01 | locus YJL134W, strain LCB3, stronger effect = lower value 1.02 | locus YJL154C, strain vps35, stronger effect = lower value 1.02 | locus YJL164C, strain tpk1, stronger effect = lower value 1.02 | locus YJL166W, strain qcr8, stronger effect = lower value 1.02 | locus YJL168C, strain set2, stronger effect = lower value 0.99 | locus YJL187C, strain SWE1 (second series), stronger effect = lower value 1.02 | locus YJR043C, strain POL32, stronger effect = lower value 1.02 | locus YJR066W, strain TOR1, stronger effect = lower value 1.01 | locus YJR075W, strain HOC1, stronger effect = lower value 1.02 | locus YKL009W, strain mrt4, stronger effect = lower value 0.988
